According to PubChem BioAssay (EPA / NIEHS):
Values joined by “and” are separate entries in the source; they are usually repeats but may differ in a detail not shown here. Identical values can stand only once. Some structures have more than one record in an assay (separate samples or runs), and their calls can disagree. Active and inactive are the calls of the source. Rule for the calls: active = hit-call score of the fitted dose curve at least 0.9, where 1 is the maximum; inactive = score below 0.9.

Read-out: Monocyte Chemoattractant Protein-1 (MCP1), CCL2 (gene 6347)
Experiment: BSK_SAg_MCP1: BioMAP Diversity Plus: SAg Assay for Monocyte Chemoattractant Protein-1 (MCP1) Biomarker Activity (AID 2283090)
Details: primary human HUVEC with PBMC; actives raise or lower the signal
Method in brief: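 Values derive from bidirectional fitting of ELISA-measured MCP1 against DMSO controls. Readings were taken 24 h after dosing human vascular endothelial cells co-cultured with peripheral blood mononuclear cells under superantigen stimulation.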

E-selectin (Homo sapiens), sequence (P16581 whole entry, looked up): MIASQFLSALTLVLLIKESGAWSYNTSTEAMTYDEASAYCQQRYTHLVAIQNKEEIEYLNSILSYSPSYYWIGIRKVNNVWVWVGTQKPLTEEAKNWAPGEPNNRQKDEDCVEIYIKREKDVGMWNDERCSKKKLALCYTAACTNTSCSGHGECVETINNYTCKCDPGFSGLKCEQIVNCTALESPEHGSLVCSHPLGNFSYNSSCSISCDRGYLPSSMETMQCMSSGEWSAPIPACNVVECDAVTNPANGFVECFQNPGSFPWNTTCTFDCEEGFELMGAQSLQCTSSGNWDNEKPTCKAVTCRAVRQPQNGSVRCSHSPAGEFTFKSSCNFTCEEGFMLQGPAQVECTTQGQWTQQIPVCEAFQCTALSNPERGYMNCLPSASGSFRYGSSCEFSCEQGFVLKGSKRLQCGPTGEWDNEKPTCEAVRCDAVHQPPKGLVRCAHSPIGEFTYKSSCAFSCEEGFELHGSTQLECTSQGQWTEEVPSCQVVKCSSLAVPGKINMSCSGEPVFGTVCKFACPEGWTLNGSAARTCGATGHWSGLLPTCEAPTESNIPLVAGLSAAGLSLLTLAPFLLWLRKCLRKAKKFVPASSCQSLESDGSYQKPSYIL

SMILES	outcome	AC50
O=C(c1ccccc1)c1ccc(O)cc1O	inactive	
O=S(=O)(O)CCC(F)(F)C(F)(F)C(F)(F)C(F)(F)F	inactive	
O=C=NCc1cccc(CN=C=O)c1	inactive	
O=C=Nc1cccc2c(N=C=O)cccc12	inactive	
NS(=O)(=O)C(F)(F)C(F)(F)C(F)(F)C(F)(F)C(F)(F)C(F)(F)F	inactive	
OC(O)C(F)(F)C(F)(F)F	inactive	
OCCCC(F)(F)C(F)(F)C(F)(F)C(F)(F)C(F)(F)C(F)(F)C(F)(F)C(F)(F)F		23.2 µM (active) and 51.9 µM (active)
C=CC(=O)OCC(F)(F)C(F)(F)C(F)(F)COC(=O)C=C		22.5 µM (active) and 14 µM (active)
O=C(O)C(F)(F)C(F)(F)C(F)(F)C(=O)O	inactive	
CCOC(=O)CC(=O)C(F)(F)C(F)(F)F	inactive	
C=C(C)C(=O)OCC(F)(F)C(F)(F)C(F)(F)C(F)F	inactive	
CC(C)(C)c1cc(CCC(=O)NCCCCCCNC(=O)CCc2cc(C(C)(C)C)c(O)c(C(C)(C)C)c2)cc(C(C)(C)C)c1O	inactive	
Brc1nc2ccccc2s1	inactive	
NC(O)(C(F)(F)F)C(F)(F)F	inactive	
O=S(=O)(OCC(F)(F)F)C(F)(F)C(F)(F)C(F)(F)C(F)(F)F	inactive	
CCN(CC)c1ccc(C=O)cc1	inactive	
O=S(=O)(O)CCC(F)(F)C(F)(F)C(F)(F)C(F)(F)C(F)(F)C(F)(F)C(F)(F)C(F)(F)F	inactive	
CNS(=O)(=O)C(F)(F)C(F)(F)C(F)(F)C(F)(F)C(F)(F)C(F)(F)C(F)(F)C(F)(F)F	inactive	
NCC(F)(F)C(F)(F)C(F)(F)C(F)(F)C(F)(F)C(F)(F)F	inactive	
O=C(O)CCC(F)(F)C(F)(F)C(F)(F)C(F)(F)C(F)(F)C(F)(F)C(F)(F)F	inactive	
O=C1c2c(O)ccc(Nc3ccc(CCO)cc3)c2C(=O)c2c([N+](=O)[O-])ccc(O)c21	inactive	
O=C1C=CC(=O)N1c1ccc(Cc2ccc(N3C(=O)C=CC3=O)cc2)cc1		6.98 µM (active)
O=C(O)C(F)(F)C(F)(F)C(F)(F)OC(F)(F)F	inactive	
C=CC(=O)OCCC(F)(F)C(F)(F)C(F)(F)C(F)(F)F		19.4 µM (active) and 14.4 µM (active)
Cc1ccc(S(=O)(=O)C(I)I)cc1		3.7 µM (active)
FC(F)(F)C(F)(F)C(F)(F)CC1CO1 (stereo not drawn)	inactive	

Read-out: E-selectin (Homo sapiens) (UniProt P16581)
Experiment: BSK_SAg_Eselectin: BioMAP Diversity Plus: SAg Assay for Eselectin Biomarker Activity (AID 2283091)
Details: primary human HUVEC with PBMC; actives raise or lower the signal
Method in brief: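 HUVEC co-cultured with PBMC, compound dosed then read at 24 h; E-selectin measured by ELISA. Activity fitted bidirectionally against DMSO as negative control and baseline.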

SMILES	outcome	AC50
O=C(c1ccccc1)c1ccc(O)cc1O	inactive	
Nc1cc([N+](=O)[O-])cc(Cl)c1O	inactive	
O=S(=O)(O)CCC(F)(F)C(F)(F)C(F)(F)C(F)(F)F	inactive	
O=C=NCc1cccc(CN=C=O)c1	inactive	
O=C=Nc1cccc2c(N=C=O)cccc12	inactive	
CCN(CC)c1ccc2c(c1)Oc1cc(N(CC)CC)ccc1C21OC(=O)c2ccccc21	inactive	
NS(=O)(=O)C(F)(F)C(F)(F)C(F)(F)C(F)(F)C(F)(F)C(F)(F)F		41.7 µM (active) and 21.7 µM (active)
OC(O)C(F)(F)C(F)(F)F	inactive	
O=C(O)C(F)(F)C(F)(F)C(F)(F)OC(F)(C(F)(F)F)C(F)(F)F	inactive	
OCCCC(F)(F)C(F)(F)C(F)(F)C(F)(F)C(F)(F)C(F)(F)C(F)(F)C(F)(F)F		52 µM (active) and 54 µM (active)
C=CC(=O)OCC(F)(F)C(F)(F)C(F)(F)C(F)(F)C(F)(F)C(F)(F)C(F)(F)C(F)F	inactive	30 µM (active)
C=CC(=O)OCC(F)(F)C(F)(F)C(F)(F)COC(=O)C=C		8.53 µM (active) and 9.25 µM (active)
O=C(O)C(F)(F)C(F)(F)C(F)(F)C(=O)O	inactive	
CCOC(=O)CC(=O)C(F)(F)C(F)(F)F	inactive	
C=C(C)C(=O)OCC(F)(F)C(F)(F)C(F)(F)C(F)F	inactive	
CC(C)(C)c1cc(CCC(=O)NCCCCCCNC(=O)CCc2cc(C(C)(C)C)c(O)c(C(C)(C)C)c2)cc(C(C)(C)C)c1O	inactive	
Brc1nc2ccccc2s1	inactive	
NC(O)(C(F)(F)F)C(F)(F)F	inactive	

SMILES	outcome	AC50
O=S(=O)(OCC(F)(F)F)C(F)(F)C(F)(F)C(F)(F)C(F)(F)F	inactive	
CCN(CC)c1ccc(C=O)cc1	inactive	
O=S(=O)(O)CCC(F)(F)C(F)(F)C(F)(F)C(F)(F)C(F)(F)C(F)(F)C(F)(F)C(F)(F)F	inactive	
CNS(=O)(=O)C(F)(F)C(F)(F)C(F)(F)C(F)(F)C(F)(F)C(F)(F)C(F)(F)C(F)(F)F	inactive	
NCC(F)(F)C(F)(F)C(F)(F)C(F)(F)C(F)(F)C(F)(F)F	inactive	
O=C(O)CCC(F)(F)C(F)(F)C(F)(F)C(F)(F)C(F)(F)C(F)(F)C(F)(F)F	inactive	
OCCCCC(F)(F)C(F)(F)C(F)(F)C(F)(F)F	inactive	
O=C1c2c(O)ccc(Nc3ccc(CCO)cc3)c2C(=O)c2c([N+](=O)[O-])ccc(O)c21	inactive	
CCOC(C=C(C)CCC=C(C)C)OCC	inactive	
O=C1C=CC(=O)N1c1ccc(Cc2ccc(N3C(=O)C=CC3=O)cc2)cc1		6.88 µM (active)
O=C(O)C(F)(F)C(F)(F)C(F)(F)OC(F)(F)F	inactive	
OCC(F)(F)C(F)(F)C(F)(F)C(F)(F)C(F)(F)C(F)(F)C(F)(F)C(F)(F)CO	inactive	
C=CC(=O)OCCC(F)(F)C(F)(F)C(F)(F)C(F)(F)F		40.1 µM (active) and 40 µM (active)
O=S(=O)(Cl)C(F)(F)C(F)(F)C(F)(F)C(F)(F)C(F)(F)C(F)(F)C(F)(F)C(F)(F)F	inactive	37.5 µM (active)
COC(F)(C(F)F)C(F)(F)F (stereo not drawn)	inactive	
Cc1ccc(S(=O)(=O)C(I)I)cc1		5.14 µM (active)
FC(F)(F)C(F)(F)C(F)(F)CC1CO1 (stereo not drawn)	inactive	
